Screens (PubChem)
tim23-1 inh = inhibits growth of tim23-1 mutant yeast | S. cerevisiae tim23-1 growth, BacTiter-Glo luminescence, 24 h | inhibition, % at 20 µM | 330,000 compounds, 1.3% hits;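 active = growth inhibition of the mutant yeast at or above 50%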;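 note: temperature-sensitive mutant grown at 25 °C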
Calb FLC = affects C. albicans growth with fluconazole; growth inhibition, % (no concentration beside the values); 300,000 compounds, 0.57% hits; C. albicans CaCi-2 (fluconazole-resistant clinical isolate) + fluconazole, Alamar Blue growth, 48 h; AID 1979;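 active = growth inhibition above about 58% in most replicates, limit read from the data, passing the limit was not always enough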;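 note: all wells also contain fluconazole at 8 µg/ml as a sub-toxic cotreatment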
SKKanGAS inh = inhibitors of SKKanGAS S. pyogenes growth in kanamycin (SK-promoter or general growth effect); inhibition, % at 7.5 µM; BacTiter-Glo, 6 h; 300,000 compounds, 1.3% hits;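 active = mean replicate score, as percent of positive control median, at least 50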;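 note: strain carries kanamycin resistance gene driven by streptokinase promoter and grows in 40 µg/ml kanamycin; loss of luminescence reflects streptokinase promoter inhibition or plain growth inhibition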
PfHsp90 set2 = inhibits growth of yeast expressing Plasmodium falciparum Hsp90; S. cerevisiae expressing PfHsp90, BacTiter-Glo ATP, 48 h; yeast lacking PDR1 and PDR3 efflux regulators; inhibition, % at 9.4 µM; 310,000 compounds, 0.32% hits; AID 504621;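 active = every replicate shows inhibition above about 80%, whatever the replicate mean, limit read from the data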
TIM10 inh = growth inhibitors of TIM10 yeast strain. S. cerevisiae TIM10 strain growth, BacTiter-Glo luminescence, 24 h. 330,000 compounds, 1.4% hits. inhibition, % at 10 µM;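 active = inhibition of 40% or more at the single tested concentration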;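 note: wild-type TIM10 isogenic control strain grown at permissive 25 °C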
tim10-1 inh = growth inhibitors of tim10-1 mutant yeast. S. cerevisiae tim10-1 ts strain growth, BacTiter-Glo, 24 h. inhibition, % at 20 µM. 330,000 compounds, 2.2% hits;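 active = inhibition of at least 40%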;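 note: mutant grown at 25 °C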
tim23-1 conf = tim23-1 yeast growth inhibition, confirmed | shares compounds with tim23-1 inh | S. cerevisiae tim23-1 growth, BacTiter-Glo luminescence, 24 h | inhibition, % at 20 µM | 4,400 compounds, 83% hits;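 active = inhibition above about 39% in either of two replicate wells at 20 µM, limit read from the data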;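 note: temperature-sensitive tim23-1 mutant grown at 25 °C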
Numbers stand for hits; . = inactive; / = no result given. This is a sample that favours compounds with a hit; in the whole collection about 4.7% have one here.

SMILES | tim23-1 inh | Calb FLC | SKKanGAS inh | PfHsp90 set2 | TIM10 inh | tim10-1 inh | tim23-1 conf
O=C(Nc1ccc2[nH]c(=O)[nH]c2c1)c1ccc([N+](=O)[O-])o1 | . | / | / | . | . | . | /
O=C(Nc1cc(Cl)ccc1-n1cncn1)c1cc(F)c(F)c(F)c1F | . | . | . | . | . | . | /
Cc1c(C(=O)OCC(=O)N2CCC(C)CC2)oc2ccccc12 | 54.3 | . | . | / | . | . | 57.8
F[B-](F)(F)c1cc2ccccc2s1 | / | / | / | . | / | / | /
CC(C)CCSc1nc(N2CCOCC2)c2c(c1C#N)CC(C)(C)OC2 | 60 | . | . | . | . | . | .
COc1ccc(C(=O)Nc2nc3ccccc3s2)c(OC)c1 | 63 | . | 53 | . | . | . | 75
CN(C(=O)COC(=O)c1cc2ccccc2cc1O)C1CCCCC1 | 55.3 | / | / | . | . | . | 48.6
CCn1cc(Br)c(C(=O)Nc2ccc(F)c(Cl)c2)n1 | 53 | . | . | . | . | . | 44
CCc1nn2c(=O)cc(COC(=O)c3cc(Cl)c(OC)c(OC)c3)nc2s1 | . | / | / | / | . | . | /
O=C(O)c1cc(/C=C/c2ccc(N3CCOCC3)cc2)nc2ccccc12 | 52.4 | . | / | / | . | . | 40.6
Cc1c(Cl)cccc1NCC(=O)Nc1ccc(Cl)cc1F | 54 | . | . | . | . | . | 42
CC(C)NC(=O)[C@H]1N2C(=O)c3ccccc3C2SC1(C)C (stereo partly drawn) | . | . | . | . | . | . | /
O=C(c1ccccc1F)n1c2c(c3ccccc31)CCCC2 | . | . | . | . | . | . | /
CCN(c1ccccc1)S(=O)(=O)c1ccc(OC)c(NC(=O)c2cc(Cl)ccn2)c1 | . | / | / | / | . | . | /
O=C(O)c1ccc(Oc2nc3ccccc3s2)cc1 | / | / | / | . | / | / | /
O=C(NCC(=O)N(c1cnc2ccccc2c1)C(C(=O)NC1CCCC1)c1ccncc1)c1ccco1 (stereo not drawn) | 68 | . | . | . | . | . | .
COc1ccc(/C=N/NC(=O)c2cccnc2)c2ccccc12 | . | . | . | . | . | . | /
COc1cc(OC)c(C=CC(=O)c2ccccc2O)c(OC)c1 | / | / | / | . | / | / | /
COc1cc(CN2CCC(CCC(=O)NC3CC3)CC2)cc(Cl)c1OC | . | . | . | . | . | . | /
COc1ccc2nc(NC(=O)c3ccccc3C(=O)O)sc2c1 | . | . | . | . | . | . | /
N#C/C(=C/c1ccc(-c2ccc(Br)cc2)o1)C(=O)NC1CCCCC1 | . | . | . | . | . | . | /
CCc1oc2ccccc2c1C(=O)c1cc(Br)c(O)c(Br)c1 | 55.8 | / | 49.7 | . | . | . | .
O=C(/C=C/c1ccc(Cl)cc1)c1ccc([N+](=O)[O-])o1 | 60 | . | . | / | . | . | .
COc1ccc(NC(=O)c2cc3ccccc3cc2OC)cc1 | 50 | . | . | . | . | . | .
COc1ccc(/C=C/C(=O)O/N=C(\N)c2ccccc2)cc1OC | . | . | . | . | . | . | /
SMILES | tim23-1 inh | Calb FLC | SKKanGAS inh | PfHsp90 set2 | TIM10 inh | tim10-1 inh | tim23-1 conf
Cc1ccn(-c2ccc(NC(=O)c3cccs3)cc2)n1 | 75 | . | . | . | . | . | 69
COC(=O)[C@H](CC(C)C)N1Cc2cc(OC)cc(OC)c2-c2ccccc2S1(=O)=O | 50 | / | / | . | . | . | .
COc1ccc(-c2cc(-c3ccc(F)cc3)nc(N3CCN(C)CC3)n2)cc1 | 55 | . | . | . | . | . | 58
Cc1ccnc(-n2c(CCN3C(=O)c4ccccc4C3=O)nc3ccccc3c2=O)c1 | . | . | . | . | . | . | /
COc1ccc(/C=N/NC(=O)c2cccs2)c2ccccc12 | 56 | . | . | . | . | . | 51
CC[n+]1c(/C=C/N(C)c2ccccc2)n(-c2ccccc2)c2ccc(-c3nc4ccccc4s3)cc21 | 80 | 116 | 99 | . | . | . | 65
C=CCC1Cc2c(Br)cccc2C(CC=C)N1 (stereo not drawn) | 53 | . | . | . | . | . | 46
O=C(Oc1ccc(O)cc1)C12CC3CC(CC(C3)C1)C2 | 63.2 | . | . | . | . | . | 65.6
CCOC(=O)c1ccc(S(=O)(=O)Nc2cc(S(=O)(=O)Nc3ccc(OC)cc3)ccc2O)cc1 | . | / | / | / | . | . | /
CCn1c2c(c3cc(OCC(C)C)ccc31)CCCC2=O | . | . | . | . | . | . | /
Oc1ccc2ccccc2c1C=NCc1ccccc1 | 65 | . | . | . | . | . | 60
O=C(Cc1ccc(F)cc1)Nc1nnc(-c2ccc(F)cc2)o1 | . | . | . | . | . | . | /
O=C(N/N=C/c1cccc(F)c1)c1csc2c1CCCC2 | 63 | . | . | . | . | . | 62
COc1ccc(OC)c(C(=O)COC(=O)c2ccc([N+](=O)[O-])o2)c1 | 55.0 | / | / | . | . | . | 57.0
CC(C)CC(=O)/C(=C/c1ccc(N(C)C)cc1)n1cncn1 | . | . | . | . | . | . | /
CC1CCCCC1NC(=S)NC(=O)c1cccs1 (stereo not drawn) | 52 | . | . | . | . | . | 54
COc1ccc(C(=O)OC(C)C(=O)NCC2CCCCC2)cc1S(=O)(=O)N1CCOCC1 (stereo not drawn) | . | / | / | . | . | . | /
O=C(Nc1cccc(Cl)c1)ON=C1c2ccccc2-c2ccccc21 | 62 | . | . | . | . | . | 46
N#Cc1c(NC(=O)c2ccc([N+](=O)[O-])o2)sc2c1CCC2 | 58 | . | . | . | . | . | 69
CCC1(c2ccccc2)NC(=O)N(CC(=O)NCc2ccc(C)cc2)C1=O (stereo not drawn) | . | . | . | . | . | . | /
COc1ccc(/C=C2/C(=O)N(c3ccccc3)N=C2C)cc1Br | 55.6 | . | . | . | . | . | 44.6
CCCC(O)(c1ccc(Cl)cc1)C(CN1CCOCC1)c1ccccc1 (stereo not drawn) | . | . | . | . | . | . | /
Cc1cccc(N=Nc2cn[nH]c2-c2ccco2)c1 | . | . | . | . | . | . | /
CC(=O)c1c(O)c2ccccc2n(Cc2ccccc2)c1=O | 56 | . | . | . | . | . | .
O=C(CNc1ccc2ccccc2c1)N/N=C/c1ccncc1 | . | . | . | . | . | . | /
SMILES | tim23-1 inh | Calb FLC | SKKanGAS inh | PfHsp90 set2 | TIM10 inh | tim10-1 inh | tim23-1 conf
CC1c2[nH]c3ccccc3c2CCN1C(=O)Nc1ccccc1 (stereo not drawn) | 64 | . | . | . | . | . | 50
CCOc1ccc(CC(=O)N/N=C/c2sccc2C)cc1 | . | . | . | . | . | . | /
COC(=O)[C@H](CC(C)C)N(Cc1ccccc1)S(=O)(=O)N(Cc1ccc(OC)cc1)[C@@H](CC(C)C)C(=O)OC | . | / | / | . | . | . | /
CCC(C)NC(=O)c1cc2c(=O)n(CC)c3ccccc3c2s1 (stereo not drawn) | 52 | . | . | . | . | . | 49
O=C(COC(=O)c1ccccc1NC(=O)c1ccccc1)c1cccc([N+](=O)[O-])c1 | . | . | . | . | . | . | /
O=C(Nc1ccc(Cl)cc1)c1cccs1 | 61 | . | . | . | . | . | 59
O=C(NCCNC(=O)c1cc(Cl)ccc1Cl)c1ccccn1 | . | . | . | . | . | . | /
